Source: PubChem BioAssay (National Center for Advancing Translational Sciences (NCATS))
This is a sample that favours compounds with a hit; in the whole collection about 19% have one here.
Giardia killer: Small Molecules that selectively kill Giardia lamblia: qHTS; hit rate 0.15% among 340,000; Giardia lamblia trophozoite viability; activity change, % at 7.66 µM, hits read low; AID 540267, 2011; in the data active = activity change below about -80%; inconclusive = between about -30% and that limit;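 note: parasites exposed to compound for two days anaerobically before the ATP read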
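Media and compound were dispensed first, then trophozoites at 100 cells/well; plates sat 48 hrs at 37 deg C without oxygen before ATP luminescence reagent was added and read after 15-30 min at room temperature.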
TDP1 cell noCPT: qHTS for Inhibitors of human tyrosyl-DNA phosphodiesterase 1 (TDP1): qHTS in cells in absence of CPT; Potency, µM (titrated, usually from 46.2 µM), for the others: at the highest dose activity change, negative = growth inhibition, usual class: inhibitors; DT40 Tdp1-/- hTDP1 cells, no CPT, ATP luminescence, 48 h; hit rate 15% among 420,000; note: potency is the fitted concentration of half-maximal effect; nearly all actives have a fitted effect of over 55% in size
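Cells were dispensed at 400 per well, compounds added by pin tool, plates incubated ≥48 hr at 37 °C, then CellTiter-Glo added for 30 min at room temperature before luminescence reading. Line: DT40 Tdp1-/- complemented with hTDP1; camptothecin omitted.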
TDP1 block: qHTS Assay for Inhibitors of Tyrosyl-DNA Phosphodiesterase (TDP1); Tyrosyl-DNA phosphodiesterase 1 (Homo sapiens), Q9NUW8; recombinant TDP1, AlphaScreen DNA substrate cleavage; Potency, µM (highest dose often 130 µM), for the others: top-dose activity change, negative = inhibition, actives largely listed as inhibitors; hit rate 0.28% among 350,000; note: potency is the fitted concentration of half-maximal effect; nearly all actives have a fitted effect of over 40% in size
Target sequence (Q9NUW8 whole entry, looked up): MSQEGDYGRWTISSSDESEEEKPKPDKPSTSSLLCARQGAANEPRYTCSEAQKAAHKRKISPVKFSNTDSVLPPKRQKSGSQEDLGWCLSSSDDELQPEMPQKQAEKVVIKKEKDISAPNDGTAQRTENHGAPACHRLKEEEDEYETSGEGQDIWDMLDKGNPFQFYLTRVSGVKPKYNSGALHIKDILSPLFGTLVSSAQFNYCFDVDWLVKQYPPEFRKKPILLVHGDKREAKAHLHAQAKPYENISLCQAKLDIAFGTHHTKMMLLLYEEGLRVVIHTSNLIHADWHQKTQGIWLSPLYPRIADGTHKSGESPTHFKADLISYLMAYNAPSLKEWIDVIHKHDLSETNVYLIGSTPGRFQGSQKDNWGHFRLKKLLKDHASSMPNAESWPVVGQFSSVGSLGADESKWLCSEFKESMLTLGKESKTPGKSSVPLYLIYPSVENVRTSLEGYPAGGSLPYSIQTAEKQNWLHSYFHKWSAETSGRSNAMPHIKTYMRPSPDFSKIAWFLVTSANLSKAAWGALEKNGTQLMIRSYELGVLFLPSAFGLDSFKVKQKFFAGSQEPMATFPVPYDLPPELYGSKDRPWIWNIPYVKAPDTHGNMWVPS
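Enzyme-compound mixtures sat 15 min at room temperature, followed by a 5 min reaction with 15 nM final substrate and 10 min with AlphaScreen beads. Recombinant human Tdp1 was used at 1 nM final.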
TDP1 cell CPT: qHTS for Inhibitors of human tyrosyl-DNA phosphodiesterase 1 (TDP1): qHTS in cells in presence of CPT; chicken DT40 Tdp1-/-;hTDP1 cells + 20 nM CPT, ATP luminescence, 48 h; Potency, µM (series often up to 46.2 µM), inactives show top-dose activity change, negative = growth inhibition, hits mostly inhibitors; hit rate 12% among 420,000; AID 686979, 2013; note: potency is the fitted concentration of half-maximal effect; nearly all actives have a fitted effect of over 55% in size
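Chicken DT40 Tdp1-/- cells stably complemented with human TDP1 were seeded at 400 cells/well in medium containing 20 nM camptothecin, exposed to pin-transferred compounds, and grown at 37 °C for at least 48 hr. Viability was read as ATP luminescence.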
IL1B secr inh: qHTS for Inhibitors of Inflammasome Signaling: IL-1-beta AlphaLISA Primary Screen; THP-1 LPS/ATP IL-1B secretion, AlphaLISA, 16 h; hits give low values; activity change, % at 57.5 µM; hit rate 4.7% among 360,000; AID 743279, 2014; in the data active = activity change below about -50%; inconclusive = mostly about -30% to -49%
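Secreted IL-1B measured by AlphaLISA bead assay after 16 h compound exposure of THP-1 cells; compounds (final up to 57.5 uM) added 1 h before LPS (250 ng/mL) and ATP (1.25 mM) stimulation; lower signal means less secretion.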
ELG1 DNA repair: qHTS screen for small molecules that inhibit ELG1-dependent DNA repair in human embryonic kidney (HEK293T) cells expressing luciferase-tagged ELG1 | HEK293T ELG1-luciferase reporter, luminescence, 16 h; DNA damage induced by 5-fluorouridine | Potency, µM (top dose mostly 46.1 µM), inactives show top-dose activity change, negative = inhibition, hits mostly inhibitors | hit rate 2.3% among 330,000 | AID 504467, 2011; note: potency is the fitted concentration of half-maximal effect; nearly all actives have a fitted effect of over 55% in size
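Reporter activity after DNA damage by 5-fluorouridine is monitored. Compound-treated cells incubate 16 hr at 37 °C, then ONE-Glo is added for 30 min before luminescence reading.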
* hit, by the source's call; u = inconclusive; x = not tested or not shown; [ ] = remark or other dose. Unless noted, calls come from the whole dose curve; as a rule, active = well fitted curve in the direction sought with a large enough effect; inconclusive = small, poorly fitted or top-dose-only effect, or another doubt; inactive = no such curve, though single readings can be large; an effect the other way counts as inactive or inconclusive. % is set by controls: 0 for no effect and ±100 for the full control effect.

SMILES | Giardia killer | TDP1 cell noCPT | TDP1 block | TDP1 cell CPT | IL1B secr inh | ELG1 DNA repair
Cc1ccccc1C1CC(=O)Oc2cc(C)c(Cl)c(C)c21 (centres undefined) | x | x | -1% | x | x | x
COc1ccc(N2C(N)=NC(N)=NC23CCCC3)cc1 | -8 | 1.5µM* | 7% | u | 3 | -3%
O=C1NC[C@H](CCCCN2C[C@H](Cc3ccccc3)N(CCC3CCCCC3)C(=O)C2=O)N(CCc2ccccc2)C1=O | x | u | x | u | -72* | x
CCOC(=O)N1CCC(=NNC(N)=O)C1 | x | -1% | x | 22% | 2 | x
O=C(NCc1cc(Cl)cc(Cl)c1)c1ccc2nc(COCCO)[nH]c2c1 | x | -17% | x | u | 1 | x
COc1ccc(-c2nnc3ccc(SCC(=O)N4CCCCCC4)nn23)cc1OC | -2 | u | 3% | -29% | -65* | u
COc1cc2c(NCCCCCO)ncnc2c(OC)c1OC | x | u | x | -20% | -8 | x
Cc1c(C(=O)NCc2ccccc2)oc2c1-c1[nH]ncc1CC2 | x | -16% | 6% | u | x | x
COC(=O)c1ccc(NC(=O)CN(CCc2ccccc2)S(=O)(=O)c2ccc(OC)cc2)cc1 | x | 21µM* | -5%[12.3 µM] | u | x | x
Cc1csc2c(N3CCN(C(=O)NC(C)(C)C)CC3)ncnc12 | -5 | 18µM* | 3% | 15µM* | 22 | u
c1coc(CNc2ncnc3c2[nH]c2ccccc23)c1 | -3 | 14µM* | 3% | 13µM* | x | x
COc1ccc(NC(=S)NCc2ccco2)cc1 | -6 | -24% | 6% | -8% | -5 | u
COC(=O)c1ccc(NC(=O)c2nc(S(=O)(=O)Cc3ccccc3F)ncc2Cl)cc1 | x | 0.89µM* | x | 0.71µM* | x | x
COc1ccc(CCNc2cc(N3CCN(C(=O)c4ccc(C)cc4)CC3)ccc2[N+](=O)[O-])cc1OC | x | x | -3% | x | x | 2.1µM*
COc1cccc2cc(-c3cn4c(n3)sc3cc(F)ccc34)c(=O)oc12 | x | -4% | 3% | 5% | x | x
O=C(CSc1nccn1Cc1ccc(F)cc1)Nc1ccc2c(c1)OCO2 | x | -12% | 9% | u | x | x
CCOC(=O)c1cc(-c2ccccc2)n(CCC(=O)NC2CCCCC2)c1C | x | 13µM* | x | u | x | x
CCN(C(=O)Cn1c(=O)n(Cc2ccc3c(c2)OCO3)c(=O)c2ccc(C(=O)NC3CCCCC3)cc21)c1cccc(C)c1 | x | 16µM* | 5% | 15µM* | x | x
CCN(CC(=O)NC1CCS(=O)(=O)C1)S(=O)(=O)c1ccc(C)c(C)c1 (centres undefined) | -17 | -24% | 6% | -1% | -2 | 16%
CCCCn1c(N)c(N(CCOC)C(=O)c2cnc(C)cn2)c(=O)[nH]c1=O | 7 | 7% | -4% | 6% | 7 | 7%
COc1ccc(NS(=O)(=O)c2ccc(N3CC(O)=C(c4ccccc4)C3=N)cc2)cc1 | 0 | 0% | x | 2% | 31 | 0%
COc1ccc(Nc2nc(N3CCCC3)nc3ccccc23)c(OC)c1 | -6 | u | -2% | u | -99* | u
CC[C@@H]1C=C(C(=O)O)[C@H](c2ccc(C)cc2)N1S(=O)(=O)c1ccc(C)cc1 | -2 | 6% | 0% | 9% | 44 | -3%
CCOCCCn1c(SCC(=O)NC2CCCC2)nc2ccccc2c1=O | 68 | u | 1% | u | u | -17%
CCOC(=O)C1=C(C)N(Cc2ccccc2)C(=O)NC1c1ccc(OC)cc1 (centres undefined) | -6 | -20% | 4% | -17% | -16 | u
SMILES | Giardia killer | TDP1 cell noCPT | TDP1 block | TDP1 cell CPT | IL1B secr inh | ELG1 DNA repair
Cc1cc(C)c(C#N)c(=N)o1 | -3 | 26µM* | 0% | 21µM* | 0 | u
CC(NS(=O)(=O)c1cccc(C(=O)NCc2ccncc2)c1)c1ccccc1 (centres undefined) | 11 | 9% | -3%[56.1 µM] | 3% | 23 | 2%
O=C(NCCCn1ccnc1)c1sc2cc([N+](=O)[O-])ccc2c1Cl | x | 16µM* | x | 13µM* | 59 | x
C=C(C)Cn1c(Sc2nc3ccccc3[nH]2)nc2c1c(=O)[nH]c(=O)n2C | 12 | -5% | 4% | -22% | -14 | 26µM*
O=C(COC(=O)c1ccccc1)c1ccc(Br)cc1 | 3 | -14% | 0% | u | -25 | u
CCc1cccc(C)c1Nc1c(-c2ccc(N3CCOCC3)cc2)nc2ncccn12 | x | 23µM* | 8% | 23µM* | x | x
CC(C)(C)OC(=O)C[C@@H]1C/C=C\C[C@@H](CC(=O)N(CCO)Cc2ccccc2)C(=O)N2CCC[C@H]2COC1=O | 12 | u | 1% | u | 1 | u
COc1ccccc1C=NN=C(N)C(N)=NN=Cc1ccccc1OC | 6 | -87% | x | u | -4 | x
Cn1c(=O)n(C)c2cc(N3CCOCC3)c(NS(=O)(=O)c3ccc(Cl)cc3)cc21 | x | 13µM* | 8% | u | x | x
CCOC(=O)C1=C(N)Oc2cc(O)ccc2C1c1cccnc1 (centres undefined) | 1 | u | 8% | 23µM* | 17 | -13%
COc1ccc(CCNc2ccc(C(CC(N)=O)NC(=O)c3cc(OC)ccc3OC)cc2[N+](=O)[O-])cc1 (centres undefined) | 11 | u | x | 26µM* | -19 | -1%
